# “And” between values parts separate entries of the source, which are not always exact repeats. Equal entries are not always repeated. Records with an inconclusive call do not appear. Values without a mark were called inactive. Calls follow the shape of the dose curve; as a rule, active = well fitted curve in the direction sought with a large enough effect in the signal ratio, with a control signal flat; inconclusive = small, poorly fitted or top-dose-only effect, or a change in a side signal; inactive = no such curve, though single readings can be large or run the other way; the % refers to the signal ratio.
# Biological target: Glucocorticoid receptor (Homo sapiens) (UniProt P04150)
# Sequence (P04150 whole entry, looked up): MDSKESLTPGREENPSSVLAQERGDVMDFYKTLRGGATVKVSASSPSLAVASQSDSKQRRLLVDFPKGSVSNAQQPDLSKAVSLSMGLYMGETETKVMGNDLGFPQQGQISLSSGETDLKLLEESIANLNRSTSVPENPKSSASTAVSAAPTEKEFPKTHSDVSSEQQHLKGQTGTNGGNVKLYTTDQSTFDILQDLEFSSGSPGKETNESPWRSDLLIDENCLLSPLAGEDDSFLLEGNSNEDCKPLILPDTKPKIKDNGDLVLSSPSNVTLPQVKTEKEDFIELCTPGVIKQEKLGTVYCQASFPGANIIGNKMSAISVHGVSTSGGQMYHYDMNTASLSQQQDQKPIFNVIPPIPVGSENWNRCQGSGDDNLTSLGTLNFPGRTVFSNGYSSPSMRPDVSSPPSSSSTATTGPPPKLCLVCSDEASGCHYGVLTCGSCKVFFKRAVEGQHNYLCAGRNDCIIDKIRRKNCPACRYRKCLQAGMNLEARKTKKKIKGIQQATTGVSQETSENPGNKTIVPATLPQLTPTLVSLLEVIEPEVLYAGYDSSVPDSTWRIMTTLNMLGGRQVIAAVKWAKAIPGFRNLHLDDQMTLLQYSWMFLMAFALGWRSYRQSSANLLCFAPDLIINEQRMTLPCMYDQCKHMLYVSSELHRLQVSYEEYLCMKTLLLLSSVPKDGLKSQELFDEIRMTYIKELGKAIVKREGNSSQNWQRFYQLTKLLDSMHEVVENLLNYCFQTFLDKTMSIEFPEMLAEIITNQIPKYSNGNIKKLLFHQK
# Experiment: qHTS assay for small molecule agonists of glucocorticoid receptor signaling (AID 588532)
# Settings: HeLa MMTV-bla, beta-lactamase ratio, agonist, 18 h; activation: hits give high values, percent of dexamethasone control, DMSO zero
# Source text: NIH Chemical Genomics Center [NCGC] U.S. Environmental Protection Agency [EPA] National Institutes of Environmental Health Sciences [NIEHS] National Toxicology Program [NTP] NCGC Assay Overview The Glucocorticoid receptor (GR), a nuclear receptor subfamily member and its natural ligands includes […] etc. The GR is a validated drug target for inflammation. GR ligands such as dexamethasone are clinically available as anti-inflammatory drugs. Glucocorticoids implicate role in carbohydrate, protein and lipid metabolisms and programmed cell death. They are also a component of many chemotherapy regimens for the treatment of leukemias, lymphomas, and myelomas because of their role in the induction of apoptosis.
# NCGC Assay Protocol Summary Using a beta-lactamase reporter-gene under control of glucocorticoid response element (GRE), a cell-based assay [CellSensor MMTV-bla HeLa cell line assay developed by Invitrogen] was used to measure GR ligands signaling. CellSensor MMTV-bla HeLa cells were used with assay medium containing 1% charcoal/dextran treated FBS, 0.1 mM NEAA, 1 mM sodium pyruvate and 25mM HEPES. The assay was performed in clear bottom black Greiner 1536-well plates. Dexamethasone and Mifepristine were used in the screen as agonist and antagonist positive controls respectively. Library compounds were measured for their ability to stimulate the reporter gene activity. Compounds were screened in a titration series in 1536-well format. The fluorescence intensity (405 nm excitation, 460/530 nm emission) was measured using an EnVision plate reader. Data was normalized relative to Dexamethasone control (0.1 uM, 100%), and DMSO only wells (basal, 0%). Concentration-response titration points for each compound were fitted to the Hill equation yielding concentrations of half-maximal stimulation (EC50) and maximal response (efficacy) values. qHTS protocol for GR beta-lactamase assay in agonist mode [Step] [Parameter] [Value] [Description] 1. Reagent; 6 uL; 1500 cells/well 2. Incubation; 37 C for 3-5 hrs 3. Compounds; 23 nL; 0.59 nM to 92 uM 4. Controls (Dexamethasone); 23 nL, - One column with dose response, start 4.6uM, 1:3 dilutions in duplicates - Final concentrations of 0.1 uM and 2 nM in two columns 5. Incubation; 37 C for 18 hrs 6. Detection reagent; 1 uL of CCF4-dye 7. Incubation; RT for 2 hrs 8. Detection; Fluorescence; Envision plate reader
row,Compound,activation
1,COP(=S)(OC)Oc1ccc([N+](=O)[O-])c(C)c1,-13.6%
2,CCCCCCCCCCCC#N,-5.17%
3,Clc1ccc(C(c2ccc(Cl)cc2)C(Cl)Cl)cc1,-2.1%
4,Oc1ccc(C(c2ccc(O)cc2)(C(F)(F)F)C(F)(F)F)cc1,-15.3%
5,CCCCCCCCCCCCC1=C(OC(C)=O)C(=O)c2ccccc2C1=O,-3.65%
6,COc1nn(C(=O)NS(=O)(=O)c2ccccc2OC(F)(F)F)c(=O)n1C,-3.65%
7,N#CCNC(=O)c1cnccc1C(F)(F)F,0.151%
8,CCSCCSP(=O)(OC)OC,8.21%
9,CCCCN(CC)C(=O)SCCC,4.14%
10,O=[As](O)(O)O,-5.56%
11,O=CNC(N1CCN(C(NC=O)C(Cl)(Cl)Cl)CC1)C(Cl)(Cl)Cl (stereo not given),-2.65%
12,O=C(O)C(F)(F)C(F)(F)C(F)(F)C(F)(F)C(F)(F)C(F)(F)C(F)(F)C(F)(F)C(F)(F)F,-0.443%
13,O=C(NC(=O)c1c(F)cccc1F)Nc1ccc(OC(F)(F)C(F)OC(F)(F)F)c(Cl)c1 (stereo not given),-15.7%
14,CC(C)(C)[C@@H](O)/C(=C\c1ccc(Cl)cc1Cl)n1cncn1,-11.9%
15,CCNc1nc(NC(C)C)nc(OC)n1,-1.69%
16,c1ccc2c(c1)oc1ccccc12,0.193%
17,CCNC(=O)NC(=O)/C(C#N)=N/OC,3.07%
18,Cc1nc(N(C)C)nc(OC(=O)N(C)C)c1C,1.95%
19,Nc1ccccc1C(=O)OCCc1ccccc1,-0.582%
20,CNc1cnn(-c2cccc(C(F)(F)F)c2)c(=O)c1Cl,-4.87%

row,Compound,activation
1,C/C(=N\NC(=O)Nc1cc(F)cc(F)c1)c1ncccc1C(=O)O,10.9% and -10.6%
2,N#CC(CCc1ccc(Cl)cc1)(Cn1cncn1)c1ccccc1 (stereo not given),-4.45%
3,CC(Oc1ccc(Cl)cc1Cl)C(=O)O (stereo not given),6.74%
4,CCC[CH2][Sn]([Cl])([CH2]CCC)[CH2]CCC,-5.41%
5,CCC[CH2][Sn]([CH2]CCC)[CH2]CCC,-13.3%
6,C/C=C(\C)C(=O)O[C@H]1C[C@@H](OC(C)=O)[C@@]2(C(=O)OC)CO[C@H]3[C@@H](O)[C@@](C)([C@]45O[C@@]4(C)[C@H]4C[C@@H]5O[C@@H]5OC=C[C@@]54O)[C@H]4[C@]1(CO[C@]4(O)C(=O)OC)[C@@H]32,4.96%
7,CCNc1nc(NCC)nc(SC)n1,-3.89%
8,CC1=C(C(=O)Nc2ccccc2)S(=O)(=O)CCO1,-17.4%
9,COC[C@H](C)N(C(=O)CCl)c1c(C)csc1C,-4.92%
10,CN(C)c1ccc(C(=O)c2ccc(N(C)C)cc2)cc1,-2.75%
11,C=CCC1=C(C)[C@@H](OC(=O)[C@@H]2[C@@H](C=C(C)C)C2(C)C)CC1=O,1.31%
12,CCC[CH2][Sn]([CH2]CCC)([CH2]CCC)[O][Sn]([CH2]CCC)([CH2]CCC)[CH2]CCC,3.22%
13,CNC(=O)O/N=C/C(C)(C)S(C)(=O)=O,9.32%
14,CCCCC(CC)C(=O)Cl (stereo not given),-0.757%
15,S=C([S-])NCCNC(=S)[S-].[Zn+2],4.35%
16,O=[N+]([O-])c1ccc(Oc2ccc(C(F)(F)F)cc2[N+](=O)[O-])cc1,-2.99%
17,CNP(=O)(OC)Oc1ccc(C(C)(C)C)cc1Cl (stereo not given),0.207%
18,COP(=O)(NC(C)=O)SC (stereo not given),-2.58%
19,CNC(=O)O/N=C(\C)SC,-2.31%
20,CC(C)(C#N)N=NC(C)(C)C#N,6.88%

# — PubChem BioAssay (NCATS)
